# Out of some 1,700 compounds screened, about 150 (8.8%) were called active. Inconclusive results (about 19%) are left out.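 The calls were made as follows: active = fluorescence change differing from the plate's solvent-only control wells at 99.7% confidence in both duplicates, whether higher or lower; inconclusive = differs from solvent controls in only one of two duplicates; inactive = the rest.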 A selection follows.
# Target: Muscarinic acetylcholine receptor M4 (Rattus norvegicus) (UniProt P08485)
# Assay: agonist activity at rat M4 receptor, confirmation, counter-screen for M1 allosteric modulator project, cell-based, agonist mode (AID 1741)
# Conditions: CHO M4/Gqi5 cells, Fluo-4 calcium fluorescence, at 10 µM, actives lie on both sides
# Chain of Muscarinic acetylcholine receptor M4 (Rattus norvegicus) (P08485 whole entry, looked up): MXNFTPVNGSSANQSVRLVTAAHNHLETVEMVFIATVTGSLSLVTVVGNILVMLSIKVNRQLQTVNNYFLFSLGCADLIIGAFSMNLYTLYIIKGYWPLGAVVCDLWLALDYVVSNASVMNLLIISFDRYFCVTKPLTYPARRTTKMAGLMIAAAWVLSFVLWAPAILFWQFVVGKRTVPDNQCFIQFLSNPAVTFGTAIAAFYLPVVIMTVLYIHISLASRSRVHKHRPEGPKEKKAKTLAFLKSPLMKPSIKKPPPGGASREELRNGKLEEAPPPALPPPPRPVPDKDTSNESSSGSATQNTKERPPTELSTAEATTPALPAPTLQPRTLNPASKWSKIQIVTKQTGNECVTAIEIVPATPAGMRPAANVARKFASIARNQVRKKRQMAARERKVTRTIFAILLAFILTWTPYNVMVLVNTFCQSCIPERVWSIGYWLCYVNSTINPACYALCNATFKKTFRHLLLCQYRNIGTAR
row,Compound,fluorescence change (max-min)
1,Cc1nc2ccccc2c2oc(C(=O)NCC3CCCO3)cc12 (stereo unspecified),-66.7 (inactive)
2,COc1ccc(C(C(O)C(=O)c2c[nH]c3ccccc23)N2CCN(c3ccccc3)CC2)cc1 (stereo unspecified),-6.79 (inactive)
3,Cc1nc(CNS(=O)(=O)c2ccc(Oc3ccccc3)cc2)cs1,2.92 (inactive)
4,CCOC(=O)C1CCCN(C(=O)c2ccc(CS(=O)(=O)c3ccc(Br)cc3)o2)C1 (stereo unspecified),-59.9 (inactive)
5,Cc1ccc(S(=O)(=O)Nc2ccc3ncccc3c2)cc1,-7.21 (inactive)
6,CCOc1nc(-c2ccc(OC)cc2)ccc1-c1noc(-c2cc(OC)c(OC)c(OC)c2)n1,18.4 (inactive)
7,CC(=O)Nc1ccc(NC(=O)CN2CCCC(C)C2)c(Cl)c1 (stereo unspecified),-37.2 (inactive)
8,COc1ccc(C2C(C(=O)N3CCN(c4ccc(OC)cc4)CC3)c3ccccc3C(=O)N2C)cc1 (stereo unspecified),-57.8 (inactive)
9,COc1cc(C(=O)Nc2oc(-c3ccccc3)c(-c3ccccc3)c2C#N)cc(OC)c1OC,-47.4 (inactive)
10,Nc1ccc(SCCN2C(=O)c3ccccc3C2=O)cc1,-77.3 (inactive)
11,CC(C)OCCCNc1ncnc2c1[nH]c1ccc(F)cc12,-4.51 (inactive)
12,COc1ccccc1NC1=NC(c2ccc(Cl)cc2)N=C(N)N1 (stereo unspecified),-38.9 (inactive)
13,O=C1c2ccccc2-c2ncnc3c(N4CCOCC4)cc(N4CCOCC4)c1c23,-22.7 (inactive)
14,O=C(NCCc1ccc2c(c1)OCCO2)c1cc2ccccc2o1,-9.99 (inactive)
15,COc1cccc2c(C)c(C(=O)O)[nH]c12,-9.04 (inactive)
16,COc1ccc(Nc2oc(-c3ccccc3Cl)nc2C#N)cc1,-74.3 (inactive)
17,CCOc1ccc2[nH]c(=O)c(CN(Cc3nnnn3Cc3ccccc3)CC3CCCO3)cc2c1 (stereo unspecified),-7.46 (inactive)
18,C(=N\n1cnnc1)/c1cccnc1,-25.3 (inactive)
19,Cc1nn2c(c1-c1ccccc1)N=C(c1ccco1)CC2c1ccccc1 (stereo unspecified),5.67 (inactive)
20,COc1ccc2[nH]c(=O)c(CN(CC3CCCO3)C(=O)Nc3ccccc3)cc2c1 (stereo unspecified),-53.6 (inactive)
21,CCOc1ccc2nc(N3CCCN(C(=O)Nc4ccccc4C)CC3)c(C#N)cc2c1,246 (active)
22,CCOc1cc(-c2nc3cc(C)ccn3c2NCC2CCCO2)ccc1O (stereo unspecified),-60.7 (inactive)

row,Compound,fluorescence change (max-min)
1,Cn1c(C(=O)NCCc2ccsc2)cc2c(=O)n(C)c3ccccc3c21,-42.5 (inactive)
2,COC(=O)c1ccc(CSc2nc3ccccc3c(=O)n2-c2cccc(OC)c2)o1,-28.9 (inactive)
3,COc1ccc(N(C(=O)c2cccnc2)S(=O)(=O)c2ccc3c(c2)n(C)c(=O)n3C)cc1,-59.4 (inactive)
4,COc1ncnc2c1N=C1CC(C)(C)CC(N)=C1S2,136 (active)
5,Fc1ccc2[nH]c3c(N4CCSCC4)ncnc3c2c1,-68.8 (inactive)
6,O=C(O)c1ccc(COCC(F)(F)F)cc1,-14 (inactive)
7,O=C(c1ccccc1)c1ccc(OC(=O)N2CCCC2)cc1,-25.9 (inactive)
8,COc1cccc(-n2cc3c(c2-c2ccccc2)c(=O)n(C)c(=O)n3C)c1,-42.2 (inactive)
9,CCCOc1ccccc1C1CC(=O)Nc2cc3c(cc21)OCO3 (stereo unspecified),-71.7 (inactive)
10,COc1ccccc1NC(=O)CSc1nnc(Cn2nnc(-c3ccccc3)n2)n1-c1ccccc1,-51.1 (inactive)
11,O=C(CSCc1cccs1)N1CCCC1,-76.4 (inactive)
12,CN1C(=O)c2ccc(NC(=O)c3c(F)c(F)c(F)c(F)c3F)cc2C1=O,-27.8 (inactive)
13,COc1ccc(N(CC(=O)NC(C)(C)C)C(=O)c2ccco2)cc1,-53.4 (inactive)
14,c1ccc2c(c1)OCC(CNc1ncnc3nc[nH]c13)O2 (stereo unspecified),1130 (active)
15,COc1ccc(NC(=O)C2CCCN(S(=O)(=O)c3cccc4cccnc34)C2)cc1OC (stereo unspecified),-56.1 (inactive)
16,COc1ccccc1N1CCN(C(=O)c2c(-c3c(Cl)cccc3Cl)noc2C)CC1,-27 (inactive)
17,CC(C[N+](C)(C)C)OC(N)=O (stereo unspecified),11.8 (inactive)
18,CCCN1CC=C2C(C#N)=C(N)C(C#N)(C#N)C(c3cc(OC)ccc3OC)C2C1 (stereo unspecified),84.1 (inactive)
19,Cc1cc2cc(CN(Cc3cccs3)Cc3nnnn3CC3CCCO3)c(=O)[nH]c2cc1C (stereo unspecified),-27 (inactive)
20,CC(NC(=O)CSc1nc2c(cc1C#N)CN(C)CC2)c1ccccc1 (stereo unspecified),-18.9 (inactive)
21,CC(=O)OC(C)C[N+](C)(C)C (stereo unspecified),146 (active)
22,c1n[nH]c(NCc2ccc3c(c2)OCO3)n1,-28.2 (inactive)

row,Compound,fluorescence change (max-min)
1,N#CC1=C(N)Oc2c(sc3ccccc23)C1c1ccco1 (stereo unspecified),50 (inactive)
2,CCN=C1SC(CC(=O)Nc2ccc(C)cc2)C(=O)N1CC (stereo unspecified),-71.4 (active)
3,CCN(CC)c1ccc2cc(C(=O)O)c(=O)oc2c1,137 (inactive)
4,O=C(Nc1nc(-c2ccc3c(c2)OCO3)cs1)c1ccncc1,-52 (inactive)
5,COc1ccccc1N1CCN(C(=O)c2cn(-c3ccccc3)nc2-c2cccnc2)CC1,-73.3 (inactive)
6,FC(F)(F)COc1nc(N2CCCCC2)nc(N2CCNCC2)n1,-26.5 (inactive)
7,CCOC(=O)c1cc2n(c1N)-c1ccccc1C2=O,2020 (active)
8,CCOc1ccc(NC(=O)N2CC=C(n3c(=O)[nH]c4ccccc43)CC2)cc1,-26.4 (inactive)
9,COc1ccc2nc(N3CCCC(O)C3)c(C#N)cc2c1 (stereo unspecified),176 (active)
10,CC(C)(C)c1cc(CN2CCN(CCC#N)CC2)cc(C(C)(C)C)c1O,-27.3 (inactive)
11,O=C(CSc1nnc(-c2ccco2)n1Cc1ccccc1)NC(=O)NCc1ccco1,-23.1 (inactive)
12,Cc1ccc2oc(=O)c3cnn(CC(=O)N4CCN(c5ccccn5)CC4)c3c2c1,-22 (inactive)
13,O=C(NCCC1=CCCCC1)C1CCN(Cc2cnn(-c3ccccc3)c2-n2cccc2)CC1,-67.1 (inactive)
14,COc1ccc(CCNC(=O)C2CCN(c3nn4c(=O)cc(C)nc4s3)CC2)cc1OC,-40 (inactive)
15,Cc1cc(NC(=O)COc2ccc(Cl)cc2Cl)n(CCC#N)n1,-13.8 (inactive)
16,CCOc1cc(N2CCOCC2)c(OCC)cc1NC(=O)COc1cccc2cccnc12,-39.2 (inactive)
17,O=C(Nc1cccc(-c2nnc(-c3ccccc3)o2)c1)C1CCCO1 (stereo unspecified),-67.5 (inactive)
18,O=C(Cn1cc(C(=O)c2cccs2)c2ccccc21)NCc1cccs1,-25 (inactive)
19,O=C(Nc1cccc(NC(=O)N2CCN(c3ccccc3)CC2)c1)N1CCN(c2ccccc2)CC1,-12.4 (inactive)
20,CC1CCCC(C)N1C(=O)CN1CCN(c2nc(-c3ccc(F)cc3)cs2)CC1 (stereo unspecified),-9.73 (inactive)
21,CCn1c(NCCc2ccc(OC)c(OC)c2)nc2c1c(=O)n(C)c(=O)n2C,-47.9 (inactive)
22,COCCNC(=O)C(c1ccc(C)o1)N(Cc1cccs1)C(=O)c1snc(C(N)=O)c1N (stereo unspecified),-6.44 (inactive)

# Reference: PubChem BioAssay AID1741 (Vanderbilt High Throughput Screening Facility, 2009)
